Data on six compounds can be found in PubChem BioAssay.

Activity calls are given as the source filed them.

For test [1], the system named is Human papillomavirus type 1a protein E7 (residues 44-93). Put plainly: small molecules binding HPV E7 44-93 – biochemical, small-molecule microarray, residues 44-93, 635 nm fluorescence, primary screen (AID 1108).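 Note: E7 fragment applied at 1 µg/mL in TBST for 1 h at 4 C; score combines spot fluorescence with its signal to noise ratio.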 As to conditions: fluorescence 635 nm, higher = more signal.
Test [2] in a line: hepatitis C replication reporter changes, two-sided – Huh7 cells, luciferase reporter, HCV replication inhibitor project, primary screen (AID 1109).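 Note: huh7 hepatoma cells harbouring a luciferase neomycin HCV replicon reporter; luciferase luminescence as measure of HCV replicon replication; test concentration not given here.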 Particulars: Huh7 HCV replicon luciferase reporter, 48 h; higher = more signal. (In general: In a reporter assay the amount or activity of a reporter protein is the signal.)
For test [3], the target named is Left-right determination factor 2 (Homo sapiens) (UniProt O00292). As to the kind of experiment: small molecules binding LEFTY2 protein – biochemical, small-molecule microarray, 635 nm fluorescence scan, primary screen (AID 1110). As to conditions: higher = more signal.
Test [4] addresses Calmodulin-1 (Homo sapiens) (UniProt P0DP23). Put plainly: small molecules binding calmodulin-1 with EGTA – biochemical, small-molecule microarray, Cy5-labelled CALM1, profiling panel (AID 1111).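 Note: labelled calmodulin applied in Tris saline Tween buffer holding calcium plus EGTA and DTT.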 As to conditions: Cy5-CALM1 binding fluorescence, higher = more signal.
Test [5] shares this target. Put plainly: small molecules binding Ca-loaded calmodulin-1 – biochemical, small-molecule microarray, Cy5-labelled CALM1, plus calcium, artefact control for SMM control-protein annotation, profiling panel (AID 1112).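 Note: score merges spot fluorescence with signal to noise from triplicate slides.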 As to conditions: Cy5-CALM1 binding fluorescence, higher = more signal.
Test [6] in a line: probe aWnt5a binding to arrayed compounds – biochemical, biotinylated probe, 635/667 nm fluorescence, primary screen (AID 1113).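 Note: score merges 667 nm fluorescence intensity with signal-to-noise per printed feature.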 As to conditions: small-molecule microarray, higher = more signal.
The nature of test [7]: probe aShh binding to arrayed compounds – biochemical, biotinylated probe, 635/667 nm fluorescence, primary screen (AID 1114).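 Note: probe is biotin-labelled aShh protein from a stem cell growth factor screen; measures binding of labelled protein to compounds printed on the slide; score merges feature fluorescence at 667 nm with signal-to-noise.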 Particulars: small-molecule microarray, higher = more signal.
A short description of test [8]: probe aNog binding to arrayed compounds – biochemical, biotinylated probe, 635/667 nm fluorescence, primary screen (AID 1115).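 Note: probe is biotinylated aNog protein used at 0.15 µg/mL for 1 h at 4 C; z-score combines 667 nm fluorescence of each spot with its signal to noise.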 Particulars: small-molecule microarray, higher = more signal.
The target of test [9] is Torsin-1A-interacting protein 1 (Homo sapiens) (UniProt Q5JTV8). As to the kind of experiment: compound microarray binding of lysate hLAP1 – cell lysate, small-molecule microarray, COS7 lysate, 635/667 nm fluorescence, primary screen (AID 1116). As to conditions: 635 nm fluorescence, higher = more signal.
Test [10] deals with Alpha-bungarotoxin (Bungarus multicinctus) (UniProt P60615). As to the kind of experiment: compounds binding labelled alpha-BTX control protein – biochemical, small-molecule microarray, Alexa647 label, 635/667 nm fluorescence, artefact control for SMM control protein annotation, profiling panel (AID 1117). As to conditions: alpha-BTX-A647 binding fluorescence, higher = more signal.

The target of a further test is Albumin (Bos taurus) (UniProt P02769). Put plainly: compounds binding labelled BSA control protein – biochemical, small-molecule microarray, Alexa647 label, 635/667 nm fluorescence, artefact control for SMM control protein annotation, profiling panel (AID 1118).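 Note: score merges 667 nm emission intensity and signal-to-noise per printed compound spot.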 Particulars: BSA-A647 binding, fluorescence 635 nm, higher = more signal.
A short description of test [11]: probe aXIP binding to arrayed compounds – biochemical, NeuroSMM set, 635/667 nm fluorescence, primary screen (AID 1119).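 Note: probe is the protein aXip251-270 applied at 1 µg/mL to compound-printed slides; binding of probe to printed compounds measured as 667 nm fluorescence plus signal to noise.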 As to conditions: small-molecule microarray, higher = more signal, called active from +8 up or from −8 down.
The nature of test [12]: probe aNOTCH3 binding on compound microarray – biochemical, small-molecule microarray, 635/667 nm fluorescence, primary screen (AID 1120).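 Note: probe is a biotin-tagged antibody raised against NOTCH3 rather than NOTCH3 protein; score merges spot fluorescence near 667 nm with spot signal to noise.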 As to conditions: higher = more signal.
Test [13] can be described thus: probe aNOTCH2 binding on compound microarray – biochemical, small-molecule microarray, 635/667 nm fluorescence, primary screen (AID 1121).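 Note: score merges feature fluorescence read at 667 nm with its signal to noise.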 As to conditions: higher = more signal.
Test [14] concerns the target Carbonic anhydrase 2 (Homo sapiens) (UniProt P00918). As to the kind of experiment: compounds binding carbonic anhydrase 2 – biochemical, small-molecule microarray, Alexa647-labelled CAII, profiling panel (AID 1122). As to conditions: CAII-A647 binding fluorescence, higher = more signal.
A short description of test [15]: COS7 lysate on small-molecule microarray, probe aHis, 635 nm (AID 1123).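 Note: z-score combines 667nm fluorescence intensity with signal-to-noise per printed compound spot.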 Particulars: COS7 cell lysate, fluorescence, higher = more signal.
A short description of test [16]: probe aLAP1 signal on lysate-treated microarray – cell lysate, small-molecule microarray, COS7 lysate, primary screen (AID 1124).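 Note: lysate comes from COS7 cells expressing LAP1 and is applied at 0.3 µg/mL; score merges spot fluorescence near 667 nm with signal-to-noise over triplicate slides.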 Particulars: probe aLAP1, fluorescence, higher = more signal.
A further test concerns Sam68 (KHDRBS1). Put plainly: compounds binding KHDRBS1 protein – biochemical, small-molecule microarray, 635 nm fluorescence, primary screen (AID 1125).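 Note: score merges 667 nm channel intensity with signal to noise over triplicate slides.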 As to conditions: higher = more signal.
Test [17] deals with Chordin-like protein 2 (CHRDL2). Put plainly: compounds binding chordin-like 2 – biochemical, small-molecule microarray, 635 nm fluorescence, primary screen (AID 1126).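 Note: printed compound slides probed with Chrdl2 protein at 4 µg/mL for 1 h at 4 C; score merges 667 nm emission intensity with signal to noise over three replicate slides.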 Particulars: fluorescence 635 nm, higher = more signal.
For test [18], the target named is Concanavalin-A (Canavalia ensiformis) (UniProt P02866). As to the kind of experiment: compounds binding concanavalin A lectin – biochemical, small-molecule microarray, Alexa647 label, 635 nm, artefact control for SMM control protein annotation, primary screen (AID 1127).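 Note: z combines 667 nm emission intensity with signal-to-noise across three replicate slides.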 Particulars: ConA-A647 binding fluorescence, higher = more signal.
Chain of Concanavalin-A (Canavalia ensiformis) (P02866 whole entry, looked up): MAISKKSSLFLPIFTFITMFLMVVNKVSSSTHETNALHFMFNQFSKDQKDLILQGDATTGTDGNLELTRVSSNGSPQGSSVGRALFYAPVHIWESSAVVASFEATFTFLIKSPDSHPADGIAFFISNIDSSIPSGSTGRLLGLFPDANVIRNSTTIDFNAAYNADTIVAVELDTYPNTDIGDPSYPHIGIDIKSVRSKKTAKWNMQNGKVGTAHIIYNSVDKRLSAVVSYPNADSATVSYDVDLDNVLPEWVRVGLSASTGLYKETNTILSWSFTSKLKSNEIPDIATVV

Chain of Torsin-1A-interacting protein 1 (Homo sapiens) (Q5JTV8 whole entry, looked up): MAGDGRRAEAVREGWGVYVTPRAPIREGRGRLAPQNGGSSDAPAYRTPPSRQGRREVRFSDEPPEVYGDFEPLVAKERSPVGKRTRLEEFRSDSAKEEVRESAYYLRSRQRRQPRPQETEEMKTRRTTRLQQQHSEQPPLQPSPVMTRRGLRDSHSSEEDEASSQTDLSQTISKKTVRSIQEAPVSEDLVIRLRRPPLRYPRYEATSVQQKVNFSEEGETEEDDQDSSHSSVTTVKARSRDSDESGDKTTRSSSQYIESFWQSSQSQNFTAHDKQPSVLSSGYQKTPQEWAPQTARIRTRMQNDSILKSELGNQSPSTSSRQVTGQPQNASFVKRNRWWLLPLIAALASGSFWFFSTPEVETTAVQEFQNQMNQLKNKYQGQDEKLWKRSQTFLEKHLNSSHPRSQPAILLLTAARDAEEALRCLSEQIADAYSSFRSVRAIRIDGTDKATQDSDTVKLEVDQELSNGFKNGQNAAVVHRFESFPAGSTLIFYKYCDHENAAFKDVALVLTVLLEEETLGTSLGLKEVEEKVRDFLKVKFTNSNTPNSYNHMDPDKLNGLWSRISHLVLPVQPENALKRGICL
Chain of Left-right determination factor 2 (Homo sapiens) (O00292 whole entry, looked up): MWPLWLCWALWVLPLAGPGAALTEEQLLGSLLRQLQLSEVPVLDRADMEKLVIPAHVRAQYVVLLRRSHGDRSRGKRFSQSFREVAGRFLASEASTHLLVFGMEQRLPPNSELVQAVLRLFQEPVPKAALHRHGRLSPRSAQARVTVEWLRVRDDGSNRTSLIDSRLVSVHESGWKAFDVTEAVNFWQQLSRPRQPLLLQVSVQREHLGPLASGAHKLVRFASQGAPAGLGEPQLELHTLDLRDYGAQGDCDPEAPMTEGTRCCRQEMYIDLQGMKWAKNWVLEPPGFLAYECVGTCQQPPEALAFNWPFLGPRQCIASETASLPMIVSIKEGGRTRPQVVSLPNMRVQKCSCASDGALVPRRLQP
Chain of Albumin (Bos taurus) (P02769 whole entry, looked up): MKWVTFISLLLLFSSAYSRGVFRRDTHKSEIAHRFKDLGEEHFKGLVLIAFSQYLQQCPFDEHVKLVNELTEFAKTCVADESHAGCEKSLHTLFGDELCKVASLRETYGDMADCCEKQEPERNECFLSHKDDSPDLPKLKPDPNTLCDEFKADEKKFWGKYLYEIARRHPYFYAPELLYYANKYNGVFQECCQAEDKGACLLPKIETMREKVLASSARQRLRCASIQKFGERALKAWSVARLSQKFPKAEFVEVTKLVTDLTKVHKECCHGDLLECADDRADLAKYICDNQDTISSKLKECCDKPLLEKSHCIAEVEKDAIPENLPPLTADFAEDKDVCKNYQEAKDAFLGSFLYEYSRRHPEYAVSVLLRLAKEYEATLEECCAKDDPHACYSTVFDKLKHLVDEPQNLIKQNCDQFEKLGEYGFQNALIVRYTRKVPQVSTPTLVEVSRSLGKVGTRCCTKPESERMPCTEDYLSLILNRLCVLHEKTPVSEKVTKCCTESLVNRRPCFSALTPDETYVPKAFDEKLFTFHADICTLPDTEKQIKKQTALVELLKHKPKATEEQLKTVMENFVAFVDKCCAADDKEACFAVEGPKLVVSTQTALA
Chain of Alpha-bungarotoxin (Bungarus multicinctus) (P60615 whole entry, looked up): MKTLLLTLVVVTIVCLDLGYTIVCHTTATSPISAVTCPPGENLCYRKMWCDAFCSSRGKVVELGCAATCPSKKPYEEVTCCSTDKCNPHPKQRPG

For the compound `CCOC(=O)[C@H]1C/C=C/C[C@H](C(=O)OCC)C(=O)O[C@H]2[C@@H](OC)O[C@H](CO)[C@@H](OC(=O)c3ccc(Br)cc3)[C@@H]2OC1=O`, the composite z-score in test [1] was 0.215; in test [3], 0.466; in test [4] it was 0.389; in test [5], 0.502; in test [6], -0.0704; in test [7] it was 0.134. Moreover, the composite z-score was 0.0795 in test [8]; 0.863 in [9]; 0.369 in test [10]; 0.184 with Albumin (Bos taurus); 0.037 in [12]; -0.0956 in [13]. The composite z-score in test [14] was 0.397; in [15], 0.306; in test [16] it was 0.435; in the test with Sam68 (KHDRBS1) it was -0.0942; in test [17] it was 0.406; in test [18] it was 0.205. In addition, in test [2], the z-score was -2.74. Moreover, the composite Z-score in [11] is 0.38 (inactive).
As for `[N-]=[N+]=Nc1ccccc1[C@H]1OC(c2ccc(OCCCO)cc2)=N[C@@]1(CCS(=O)(=O)c1ccccc1)C(=O)NCc1ccccc1`, the composite z-score in [1] is 1.46; in [3], 0.565; in test [4] it was 0.937; in test [5], 0.338; in test [6], 0.153; in test [7], 0.0723. For the same compound, the composite z-score in test [8] was -0.487; in test [9], 1.06; in test [10] it was 0.785; with Albumin (Bos taurus), 0.307; in [12], 0.318; in test [13], -0.037. Further, the composite z-score in test [14] was 0.684; in [15], 2.3; in test [16] it was 0.403; in the test on Sam68 (KHDRBS1), 1.32; in test [17] it was -0.164; in [18], 0.94. Also, in test [2], the z-score is -0.242. For the same compound, the composite Z-score in test [11] is -0.0549 (inactive).
Turning to `C=C(CCCC)/C(=C/C[C@@H](OC(C)=O)c1ccccc1OCCO)c1cc(C(=O)OC)ccc1OC`, the composite z-score in test [1] is 0.129; in test [3], -0.346; in [4], -0.421; in test [5] it was -0.798; in test [6], -0.124; in [7], -0.0769. Moreover, the composite z-score in test [8] was 0.0459; in [9], -0.107; in test [10] it was 1.15; in the test with Albumin (Bos taurus) it was 0.056; in test [12], -0.0947; in test [13], -0.103. In addition, the composite z-score in [14] is 0.402; in [15], 0.0769; in test [16] it was 0.0978; in the test on Sam68 (KHDRBS1) it was 0.166; in test [17], -0.354; in test [18] it was -0.544. The same compound gave a z-score in [2] of -2.13. Moreover, the composite Z-score in [11] was -0.737 (inactive).
`O=C1O[C@H](c2ccccc2)[C@H](c2ccccc2)N2[C@H]1[C@@H](C(=O)N1CCN(c3ncccn3)CC1)[C@]1(C(=O)Nc3ccc(C#CC4=CCCCC4)cc31)[C@H]2c1ccccc1OCCO`: the composite z-score in test [1] is 0.379; in [3], 0.818; in [4], 0.858; in test [5], -0.198; in test [6], 0.212; in test [7], 0.299. Moreover, the composite z-score in test [8] was determined as 0.998; in [9] it was 0.201; in test [10] it was 1.59; with Albumin (Bos taurus), 0.28; in test [12], 0.503; in test [13], 0.123. For the same compound, the composite z-score in [14] was 0.491; in [15], 1.88; in test [16], 1.19; with Sam68 (KHDRBS1), 1.28; in test [17] it was 0.646; in [18], 1.16. In test [2], the z-score is -1.67. Besides, the composite Z-score in test [11] was -0.0798 (inactive).
On to `CC(C)CCC[C@@H](C)[C@H]1CC[C@@]2(C)C3=C(CC[C@]12C)[C@@]1(C)CC[C@H](OC(=O)c2ccc(C(F)(F)F)nc2)C(C)(C)C1CC3` (stereo not given in full), for which the composite z-score in [1] was 0.592; in test [3] it was 0.31; in test [4] it was -0.0347; in test [5], -0.337; in test [6], -0.162; in test [7], 0.0141. Further, the composite z-score in [8] was -0.68; in [9], 0.69; in [10], 0.328; in the test with Albumin (Bos taurus), 0.326; in test [12], -0.111; in test [13], -0.17. Moreover, the composite z-score in [14] was -0.0684; in [15], 0.493; in [16], 0.0819; with Sam68 (KHDRBS1), 0.42; in test [17], 0.827; in [18], 0.311. Also, in test [2], the z-score amounted to 0.336. Further, the composite Z-score in [11] was -0.0967 (inactive).
Turning to `COCCCNC(=O)[C@@H]1c2ccccc2C(=O)N(Cc2ccccc2OC)[C@H]1c1ccc(CO)cc1`, the composite z-score was 0.889 in test [1]; -0.0144 in test [3]; 0.349 in [4]; 0.392 in test [5]; 0.0279 in test [6]; -0.0035 in test [7]. For the same compound, the composite z-score in test [8] is -0.136; in test [9] it was 1.62; in test [10], 0.117; with Albumin (Bos taurus), 0.459; in test [12], -0.0932; in test [13] it was -0.155. The composite z-score in test [14] is 0.711; in test [15], 1.36; in test [16], -0.355; in the test on Sam68 (KHDRBS1), -0.268; in [17] it was 0.447; in test [18] it was 0.948. Further, the z-score in test [2] was -1.96. The composite Z-score in [11] is 0.414 (inactive).
